# Assay results published in ChEMBL document CHEMBL3988442, “University of Dundee, Small-Polar-MMV Screening Library” (2021).
# In all, about 66,000 compounds went through this assay and about 960 (1.5%) showed an effect of 50% or more. The full list was thinned out, with strong results kept by preference.
# Tested on: Trypanosoma brucei
# Assay: Trypanosoma brucei 72 hour study
# Type: functional, organism-based
# Design: scale not given: in the data most compounds retested in dose-response had high values
smiles,measurement,setting,value
O=C(Nc1ccccc1)N1C(CN2CCOCC2)[C@]2(O)CC[C@H]1CC2 (some centres undefined),Percent Effect,"30.3 µM, […]",6.609%
Cc1cnc(CN(Cc2ccc(C#N)cc2F)C2CCN(C)C2)o1 (centres undefined),Percent Effect,"30 µM, 30.03 µM",-34.7%
COCCOc1ccccc1CNCC1COC2(CCCC2)O1 (centres undefined),Percent Effect,"30 µM, 30.03 µM",102%
NC(=O)c1c[nH]nc1NC(=O)c1cccc(Cl)c1,Percent Effect,"30.3 µM, […]",-12.02%
COc1ccc(NC(=O)CCc2c(C)nc3cc(O)nn3c2C)cn1,Percent Effect,"30 µM, 30.03 µM",73.91%
CCCC(=O)N(CCCN1CCOCC1)c1nc2c(C)c(C)ccc2s1.Cl,Percent Effect,"30.3 µM, […]",27.33%
COc1ccc(OCc2sc(C3(O)CCCNCC3)nc2C)cc1.Cl (centres undefined),Percent Effect,"30.3 µM, […]",57.18%
NC[C@H]1CC[C@H](C(NC(=O)CC2CCCC2)c2ccccn2)CC1 (some centres undefined),Percent Effect,"30.3 µM, […]",-41.17%
O=C(O)C(F)(F)F.O=C(c1cccc(Cl)c1)N1CCCn2c(CN3CCCCC3)nnc2C1,Percent Effect,"30 µM, 30.03 µM",5.337%
CCOCC1c2c(cnn2CC2CC2)CCN1Cc1nccs1.O=C(O)C(F)(F)F.O=C(O)C(F)(F)F (centres undefined),Percent Effect,"30.3 µM, […]",-3.24%
CSc1sc(NC(=O)C2CCCN(C(N)=O)C2)nc1C (centres undefined),Percent Effect,"30 µM, 30.03 µM",-35.12%
Cc1nc(-c2ccc(CO)cc2)cc(C2CCNCC2)n1.Cl,Percent Effect,"30.3 µM, […]",-17.1%
O=C(Cc1cccc(F)c1)N1C[C@H]2CN(Cc3ccccn3)C[C@H]2C1.O=C(O)C(F)(F)F,Percent Effect,"30.3 µM, […]",-6.988%
CC1c2ncc(COc3cccnc3)n2CCN1Cc1cnn(C)c1.O=C(O)C(F)(F)F.O=C(O)C(F)(F)F (centres undefined),Percent Effect,"30.3 µM, […]",2.727%
Cc1ccc(CN2CCN(C3CCCC3)CC2CCO)o1 (centres undefined),Percent Effect,"30 µM, 30.03 µM",-4.422%
COc1cccc(C(=O)N2C[C@H]3CC[C@@H]2CN(Cc2cscn2)C3)c1,Percent Effect,"30 µM, 30.03 µM",-1.998%
COc1cccc(-c2noc(C3CCN(Cc4ccccc4F)C3)n2)c1.Cl (centres undefined),Percent Effect,"30.3 µM, […]",-18.78%
COc1cccc(CN2CCCC2c2c(C)nn(C)c2C)c1 (centres undefined),Percent Effect,"30 µM, 30.03 µM",-36.92%
CN1CC2(CCN(Cc3cccnc3)CC2)c2cc(F)ccc21,Percent Effect,"30.3 µM, […]",-24.44%
CC(C)N(C)Cc1cnc2n1CCN(CCc1ccccc1)C2.O=C(O)C(F)(F)F.O=C(O)C(F)(F)F,Percent Effect,"30 µM, 30.03 µM",55.49%
CCOCc1cc(CN2CCn3c(CO)nnc3C2)ccc1OC.O=C(O)CC(O)(CC(=O)O)C(=O)O,Percent Effect,"30.3 µM, […]",-50.73%
CN(Cc1ccccc1)C1COC2(CCN(Cc3nccs3)CC2)C1.O=C(O)C(F)(F)F (centres undefined),Percent Effect,"30 µM, 30.03 µM",56.78%
CCc1n[nH]c(C2CN(C(=O)c3cnc(C)cn3)CCO2)n1 (centres undefined),Percent Effect,10 µM,-10.87%
Cc1noc(C)c1CN1CCN(CC2CC2)c2ncccc2C1.O=C(O)C(F)(F)F.O=C(O)C(F)(F)F,Percent Effect,"30 µM, 30.03 µM",-2.749%
CNC(=O)C1CCCCN1C(=O)C1CCN(S(C)(=O)=O)CC1 (centres undefined),Percent Effect,"30.3 µM, […]",4.842%
Cc1nc(Nc2nncs2)cc(C2CNC2)n1.O=C(O)C(F)(F)F,Percent Effect,"30.3 µM, […]",-21.99%
CC(C)NC(=O)N1CCN(CCn2cccn2)c2ncccc2C1.O=C(O)C(F)(F)F,Percent Effect,"30.3 µM, […]",-82.31%
CN(C)CC(=O)N1CCCC2(CCN(c3ccccc3)C2=O)C1.O=C(O)C(F)(F)F (centres undefined),Percent Effect,"30.3 µM, […]",-9.805%
Cc1noc(C)c1CN1C[C@H](OCc2ccncc2)[C@H]2OCCC[C@H]21.O=C(O)C(F)(F)F.O=C(O)C(F)(F)F,Percent Effect,"30 µM, 30.03 µM",3.056%
CN(C)C(=O)[C@@H]1C[C@@H]2[C@@H](CCN2Cc2nccs2)O1.O=C(O)C(F)(F)F,Percent Effect,"30.3 µM, […]",-77.1%
Cn1ccc(CN2CCCC23CCN(Cc2ccccc2F)CC3)n1.O=C(O)C(F)(F)F.O=C(O)C(F)(F)F,Percent Effect,"30.3 µM, […]",-74.92%
O=C(NC1CC1)N1CCOCC2(CCN(Cc3cccs3)C2)C1.O=C(O)C(F)(F)F (centres undefined),Percent Effect,"30.3 µM, […]",-9.319%
Cl.c1nn(C2CCCCC2)cc1-c1cncn1CCCN1CCCCC1,Percent Effect,"30.3 µM, […]",-11.05%
Cc1cccc(C(=O)N2CCC3(CCN(c4cnn(C)c4)C3=O)C2)n1.O=C(O)C(F)(F)F (centres undefined),Percent Effect,"30 µM, 30.03 µM",-10.65%
c1cncc(-c2nc3c(c(NCC4(c5ccncc5)CC4)n2)CCC3)c1,Percent Effect,"30 µM, 30.03 µM",-5.668%
CN(CC1CCCO1)c1nc(-c2cccnc2)nc2c1CCNCC2 (centres undefined),Percent Effect,"30 µM, 30.03 µM",0.7603%
CCc1noc(CNc2nc(-c3cccnc3)nc3c2CCNCC3)n1,Percent Effect,"30.3 µM, […]",2.358%
Cl.NC1CCc2nc(-c3cccnc3)nc(Nc3ccc(F)cc3)c2C1 (centres undefined),Percent Effect,"30.3 µM, […]",100.3%
CC(O)CNc1nc(-c2cccnc2)nc2c1CCC2 (centres undefined),Percent Effect,"30 µM, 30.03 µM",5.601%
CN(C)c1cccc(C(=O)N2CCCC2c2ncc3c(n2)CCNC3)c1.Cl (centres undefined),Percent Effect,"30.3 µM, […]",-32.8%
CNS(=O)(=O)c1ccc(CNC(=O)N2CCOC(C)C2)cc1 (centres undefined),Percent Effect,"30.3 µM, […]",-5.397%
Cc1ccc2[nH]c(CNC(=O)C3CC4(CCNCC4)CN3C)nc2c1C (centres undefined),Percent Effect,"30 µM, 30.03 µM",-11.35%
CN(Cc1cncnc1)[C@@H]1CN(C(=O)c2ccco2)[C@@H]2CCCO[C@H]12.O=C(O)C(F)(F)F,Percent Effect,"30.3 µM, […]",-35.75%
CCC(=O)N1CCCC1c1csc(Nc2cnccn2)n1 (centres undefined),Percent Effect,"30.3 µM, […]",65.49%
Cc1nc(Nc2cnccn2)cc(C2CCN(c3ncccn3)C2)n1 (centres undefined),Percent Effect,"30.3 µM, […]",26.81%
CC(=O)N1CCCC1c1csc(Nc2cnccn2)n1 (centres undefined),Percent Effect,"30 µM, 30.03 µM",-20%
NC(=O)CN1CCC(c2csc(Nc3cnccn3)n2)CC1,Percent Effect,"30.3 µM, […]",30.88%
COCC(=O)N1CCCC1c1csc(Nc2cnccn2)n1 (centres undefined),Percent Effect,"30.3 µM, […]",22.69%
c1cnc(N2CCCC(c3csc(Nc4cnccn4)n3)C2)nc1 (centres undefined),Percent Effect,"30.3 µM, […]",86.19%
c1cnc(Nc2cncc(C3CCCN(c4ncccn4)C3)n2)nc1 (centres undefined),Percent Effect,"30.3 µM, […]",-5.193%
OCCN1CCC(c2csc(Nc3cnccn3)n2)CC1,Percent Effect,"30.3 µM, […]",6.088%
c1cnc(N2CCC(c3csc(Nc4cnccn4)n3)CC2)nc1,Percent Effect,"30.3 µM, […]",69.17%
Cc1c[nH]nc1C1CCCN1Cc1nccn1C.O=CO (centres undefined),Percent Effect,"30.3 µM, […]",-18.81%
CN1CCC(CN2CCC3(CCCN(Cc4ccoc4)C3)C2=O)CC1.O=C(O)C(F)(F)F.O=C(O)C(F)(F)F (centres undefined),Percent Effect,"30.3 µM, […]",-15.67%
Cn1cc(-c2ncc3c(c2C(=O)O)CCN(Cc2ccco2)C3)cn1.O=C(O)C(F)(F)F,Percent Effect,"30.3 µM, […]",-50.82%
CN(C)C1CCC2(CCN(Cc3cccnc3)CC2)c2ccccc21.O=C(O)C(F)(F)F.O=C(O)C(F)(F)F.O=C(O)C(F)(F)F (centres undefined),Percent Effect,"30.3 µM, […]",-21.62%
c1ccc(C2CCCN(c3ncnc4c3CCNC4)CC2)cc1 (centres undefined),Percent Effect,"30.3 µM, […]",41.62%
Clc1cccc(C2CCN(c3ncnc4c3CCNC4)C2)c1 (centres undefined),Percent Effect,"30.3 µM, […]",68.15%
c1cc(C2CCN(c3ncnc4c3CCNCC4)CC2)ccn1,Percent Effect,"30.3 µM, […]",2.643%
c1ccn2c(C3CCCN(c4ncnc5c4CCNC5)C3)nnc2c1 (centres undefined),Percent Effect,"30 µM, 30.03 µM",-44.47%
c1ccc(C2CCN(c3ncnc4c3CCNC4)CC2)cc1,Percent Effect,"30.3 µM, […]",50.1%
c1ccc2c(c1)CN(c1ncnc3c1CCNC3)CCO2,Percent Effect,"30.3 µM, […]",5.814%
CCCC(=O)NC1CCN(c2ccccc2S(=O)(=O)CC)CC1,Percent Effect,"30.3 µM, […]",-21.44%
CCNc1ncc2c(n1)CN(c1ccc(CC)cc1)C2=O,Percent Effect,"30.3 µM, […]",-19.29%
COc1cccc(Cc2nc3c([nH]2)CC(C)(C)CNC3=O)c1OC,Percent Effect,"30 µM, 30.03 µM",5.431%
O=C1NCCN1C1CCN(Cc2nc(-c3ccccc3)no2)CC1,Percent Effect,"30.3 µM, […]",2.472%
same,Percent Effect,"10 mM, 10 mM as filed; unlikely as a test dose",-47.27%
O=C(c1ccco1)N1C[C@H]2CN(Cc3cccc(F)c3)C(=O)[C@H]2C1,Percent Effect,"30 µM, 30.03 µM",-14.72%
O=C(NC1CC1)N1C[C@H]2CN(Cc3cccc(F)c3)C(=O)[C@H]2C1,Percent Effect,"30 µM, 30.03 µM",59.25%
O=C(CO)N1C[C@H]2CN(Cc3cccc(F)c3)C(=O)[C@H]2C1,Percent Effect,"30 µM, 30.03 µM",-7.119%
O=C(O)C(F)(F)F.O=C(O)C(F)(F)F.c1csc(CN2CCOCC3(CCN(C4CCOCC4)C3)C2)c1 (centres undefined),Percent Effect,"30 µM, 30.03 µM",45.09%
O=c1[nH]c2c(c(=O)n1C1CCCCC1)CCC2NCc1ccccc1 (centres undefined),Percent Effect,"30 µM, 30.03 µM",-25.27%
CCn1nc(C)c2ncnc(NCCCn3ccnc3)c21,Percent Effect,"30.3 µM, […]",-35.88%
COc1ccccc1Oc1ncccc1CNC(=O)C1COC(=O)N1 (centres undefined),Percent Effect,"30 µM, 30.03 µM",-37.43%
Cc1cccc(C)c1Oc1ncccc1CNC(=O)C1COC(=O)N1 (centres undefined),Percent Effect,"30 µM, 30.03 µM",52.62%
Cc1ccc(Oc2ncccc2CNC(=O)C2COC(=O)N2)c(F)c1F (centres undefined),Percent Effect,"30 µM, 30.03 µM",17.54%
O=C(O)C(F)(F)F.O=C(O)C(F)(F)F.O=C(O)C(F)(F)F.O=C(O)C(F)(F)F.c1ccc(CN2CCc3c(COCc4ccncc4)cncc3C2)nc1,Percent Effect,"30.3 µM, […]",-62.04%
CCN(CC)Cc1cc(=O)n2c(n1)CN(S(=O)(=O)C1CC1)CCC2.O=C(O)C(F)(F)F,Percent Effect,"30.3 µM, […]",-2.806%
COc1c(CNC2CCc3c(F)cccc32)c(C)nn1C.Cl (centres undefined),Percent Effect,10 µM,-43.32%
CC(C)[C@@H]1CN(Cc2ccccn2)C[C@H]1NS(=O)(=O)N(C)C,Percent Effect,"30 µM, 30.03 µM",-48.57%
CC(C)[C@@H]1CN(CCOc2ccc(Cl)cc2)C[C@H]1NS(C)(=O)=O,Percent Effect,"30.3 µM, […]",10.13%
CC(C)[C@@H]1CN(CCOc2ccccc2)C[C@H]1NS(=O)(=O)N(C)C,Percent Effect,"30.3 µM, […]",99.19%
Cc1ccc2c(c1)C(=O)NCC1(CCN(C(=O)c3ccccn3)CC1)O2,Percent Effect,"30.3 µM, […]",1.622%
CCN1C(=O)CC(c2ccccc2)C12CCN(CC1CCOCC1)CC2.O=C(O)C(F)(F)F (centres undefined),Percent Effect,"30.3 µM, […]",16.26%
CNc1ncc2c(n1)CN(CCc1ccccc1)C2=O,Percent Effect,"30 µM, 30.03 µM",0.2551%
COc1ccccc1OC1CCN(Cc2ccc(N(C)C)nc2)CC1,Percent Effect,"30 µM, 30.03 µM",16.29%
COc1ccccc1OC1CCN(Cc2cnc(N(C)C)nc2)CC1,Percent Effect,"30 µM, 30.03 µM",59.89%
COCc1ncc(CN2CCC(Oc3ccccc3OC)CC2)cn1,Percent Effect,"30 µM, 30.03 µM",-7.671%
C[C@@H]1C(=O)NC[C@H]2CN(Cc3ccc4c(c3)OCO4)C[C@H]21.O=C(O)C(F)(F)F,Percent Effect,"30.3 µM, […]",-39.22%
